# From article PMC7862700, “An all-to-all approach to the identification of sequence-specific readers for epigenetic DNA modifications on cytosine”
# Columns and labels:
# Experiment in all cases: DAPPL (digital affinity profiling via proximity ligation, sequencing); 10 mM Tris-HCl pH 7.5, 50 mM NaCl, 1 mM DTT, 4% glycerol, room temperature, 30 min; GST-TFs on glutathione beads, 16-mer random dsDNA library, 0.1% formaldehyde crosslink after washing; high values mean tight binding
# Conditions in all cases: protein: recombinant; tags: N-terminal GST; dsDNA, one strand shown
# FLI1 = biological target: T1, FLI1 (Homo sapiens, UniProt Q01543 1-452)
# T1 sequence: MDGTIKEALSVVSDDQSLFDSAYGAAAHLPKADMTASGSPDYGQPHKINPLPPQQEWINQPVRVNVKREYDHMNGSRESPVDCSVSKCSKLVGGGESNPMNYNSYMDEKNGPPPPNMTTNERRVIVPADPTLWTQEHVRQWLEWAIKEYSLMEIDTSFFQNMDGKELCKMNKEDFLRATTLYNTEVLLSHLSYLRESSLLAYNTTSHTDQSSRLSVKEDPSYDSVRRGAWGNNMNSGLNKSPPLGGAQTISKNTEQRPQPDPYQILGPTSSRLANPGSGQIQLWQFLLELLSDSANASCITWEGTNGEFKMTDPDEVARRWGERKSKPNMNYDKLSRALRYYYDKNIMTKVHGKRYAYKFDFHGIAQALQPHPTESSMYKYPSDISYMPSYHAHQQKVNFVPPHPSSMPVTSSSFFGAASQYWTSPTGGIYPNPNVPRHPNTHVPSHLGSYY
# Method in brief: (§1)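 Human transcription factors carrying a GST fusion were produced in yeast, bound to glutathione beads, tagged with DNA barcodes and pooled together with a tag-only sample. Each pool was held with 200 nmole of a random double-stranded 16-mer DNA library in Tris/NaCl/DTT/glycerol buffer for 30 min at room temperature, then washed, crosslinked in 0.1% formaldehyde, proximity-ligated with BsaI/T4 ligase (1 h, 37 °C), PCR-amplified and sequenced on an Illumina NextSeq500. Binding signal is the read frequency of each hexamer for a given factor divided by its frequency in the tag-only sample.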
# ELK1 = biological target: T2, ELK1 (Homo sapiens, UniProt P19419 1-428)
# T2 sequence: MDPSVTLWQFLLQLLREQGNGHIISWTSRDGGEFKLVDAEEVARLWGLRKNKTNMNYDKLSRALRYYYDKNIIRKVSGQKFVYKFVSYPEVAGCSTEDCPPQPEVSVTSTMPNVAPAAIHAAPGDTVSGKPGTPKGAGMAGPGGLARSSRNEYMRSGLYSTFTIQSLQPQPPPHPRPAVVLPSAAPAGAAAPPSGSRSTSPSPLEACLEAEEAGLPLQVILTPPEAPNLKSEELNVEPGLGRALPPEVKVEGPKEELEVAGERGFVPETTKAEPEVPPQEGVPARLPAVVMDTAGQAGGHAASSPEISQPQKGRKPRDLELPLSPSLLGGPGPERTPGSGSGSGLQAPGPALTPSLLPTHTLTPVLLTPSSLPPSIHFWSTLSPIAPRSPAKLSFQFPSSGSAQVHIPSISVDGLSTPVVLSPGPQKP
# Method in brief: as §1
# GABPA = biological target: T3, GABPA (Homo sapiens, UniProt Q06546 1-454)
# T3 sequence: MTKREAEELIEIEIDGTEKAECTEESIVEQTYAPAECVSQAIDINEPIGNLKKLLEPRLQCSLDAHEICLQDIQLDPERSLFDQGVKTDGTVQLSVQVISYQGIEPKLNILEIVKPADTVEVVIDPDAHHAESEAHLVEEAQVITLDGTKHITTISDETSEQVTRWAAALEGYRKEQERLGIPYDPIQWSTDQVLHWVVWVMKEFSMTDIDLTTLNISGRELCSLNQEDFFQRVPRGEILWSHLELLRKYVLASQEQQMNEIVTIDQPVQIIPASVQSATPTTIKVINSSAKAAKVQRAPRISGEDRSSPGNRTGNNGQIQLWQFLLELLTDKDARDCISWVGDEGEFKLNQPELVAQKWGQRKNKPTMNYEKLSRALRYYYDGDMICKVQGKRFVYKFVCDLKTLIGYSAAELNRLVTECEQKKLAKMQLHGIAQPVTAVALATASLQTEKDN
# Method in brief: as §1
# ERG = biological target: T4, ERG (Homo sapiens, UniProt P11308 1-479)
# T4 sequence: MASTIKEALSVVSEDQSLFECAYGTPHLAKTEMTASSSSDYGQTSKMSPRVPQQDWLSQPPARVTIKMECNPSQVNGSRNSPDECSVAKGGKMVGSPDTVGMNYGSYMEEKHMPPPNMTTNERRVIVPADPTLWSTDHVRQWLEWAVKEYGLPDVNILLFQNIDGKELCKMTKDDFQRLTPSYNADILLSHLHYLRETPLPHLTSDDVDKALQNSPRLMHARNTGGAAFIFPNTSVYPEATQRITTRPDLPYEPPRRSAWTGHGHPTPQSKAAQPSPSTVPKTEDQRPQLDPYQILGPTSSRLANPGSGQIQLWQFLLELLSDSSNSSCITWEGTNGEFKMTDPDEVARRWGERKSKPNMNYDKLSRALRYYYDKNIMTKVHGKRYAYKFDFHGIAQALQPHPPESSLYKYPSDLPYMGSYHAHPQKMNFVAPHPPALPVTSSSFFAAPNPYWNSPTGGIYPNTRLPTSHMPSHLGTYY
# Method in brief: as §1
# ELF1 = ELF1 (Homo sapiens, UniProt P32519 1-619)
# Chain of ELF1 (P32519 whole entry): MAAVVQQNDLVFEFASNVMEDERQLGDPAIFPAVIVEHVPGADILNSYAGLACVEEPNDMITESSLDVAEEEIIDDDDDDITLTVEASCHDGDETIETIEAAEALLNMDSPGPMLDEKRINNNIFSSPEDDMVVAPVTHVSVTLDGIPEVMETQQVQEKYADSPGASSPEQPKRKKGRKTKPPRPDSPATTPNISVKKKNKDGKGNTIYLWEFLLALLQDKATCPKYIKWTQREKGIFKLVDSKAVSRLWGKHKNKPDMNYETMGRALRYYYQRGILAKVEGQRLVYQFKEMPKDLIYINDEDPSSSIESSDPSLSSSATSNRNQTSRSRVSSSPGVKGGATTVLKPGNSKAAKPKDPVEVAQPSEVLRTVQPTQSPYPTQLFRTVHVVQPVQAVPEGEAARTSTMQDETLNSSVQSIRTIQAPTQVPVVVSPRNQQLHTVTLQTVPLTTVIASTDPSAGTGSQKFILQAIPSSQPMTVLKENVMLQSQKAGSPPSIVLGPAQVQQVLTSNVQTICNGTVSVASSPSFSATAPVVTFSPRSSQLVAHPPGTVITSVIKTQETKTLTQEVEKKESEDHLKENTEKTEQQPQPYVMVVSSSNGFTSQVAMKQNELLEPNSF
# Method in brief: as §1
# EHF = biological target: T5, EHF (Homo sapiens, UniProt Q9NZC4 1-300)
# T5 sequence: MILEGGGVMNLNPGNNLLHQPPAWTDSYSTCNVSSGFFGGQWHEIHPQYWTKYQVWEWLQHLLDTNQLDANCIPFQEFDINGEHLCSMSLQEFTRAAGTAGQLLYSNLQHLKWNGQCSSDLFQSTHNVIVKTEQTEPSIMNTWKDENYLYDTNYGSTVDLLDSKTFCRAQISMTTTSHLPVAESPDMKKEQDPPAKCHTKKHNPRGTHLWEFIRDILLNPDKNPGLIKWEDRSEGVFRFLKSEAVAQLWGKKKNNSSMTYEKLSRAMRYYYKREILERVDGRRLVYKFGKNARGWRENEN
# Method in brief: as §1
# SPI1 = SPI1 (Homo sapiens, UniProt P17947 1-270)
# Method in brief: as §1
# SPIB = SPIB (Homo sapiens, UniProt Q01892 1-262)
# Chain of SPIB (Q01892 whole entry): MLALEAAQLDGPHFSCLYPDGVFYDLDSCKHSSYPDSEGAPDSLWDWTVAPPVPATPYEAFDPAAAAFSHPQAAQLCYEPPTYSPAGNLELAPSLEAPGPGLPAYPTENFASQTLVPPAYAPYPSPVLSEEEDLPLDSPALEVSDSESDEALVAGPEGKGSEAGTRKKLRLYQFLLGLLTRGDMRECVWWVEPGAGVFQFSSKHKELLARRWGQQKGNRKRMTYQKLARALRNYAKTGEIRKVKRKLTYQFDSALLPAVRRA
# Method in brief: as §1
# ELK3 = biological target: T6, ELK3 (Homo sapiens, UniProt P41970 1-407)
# T6 sequence: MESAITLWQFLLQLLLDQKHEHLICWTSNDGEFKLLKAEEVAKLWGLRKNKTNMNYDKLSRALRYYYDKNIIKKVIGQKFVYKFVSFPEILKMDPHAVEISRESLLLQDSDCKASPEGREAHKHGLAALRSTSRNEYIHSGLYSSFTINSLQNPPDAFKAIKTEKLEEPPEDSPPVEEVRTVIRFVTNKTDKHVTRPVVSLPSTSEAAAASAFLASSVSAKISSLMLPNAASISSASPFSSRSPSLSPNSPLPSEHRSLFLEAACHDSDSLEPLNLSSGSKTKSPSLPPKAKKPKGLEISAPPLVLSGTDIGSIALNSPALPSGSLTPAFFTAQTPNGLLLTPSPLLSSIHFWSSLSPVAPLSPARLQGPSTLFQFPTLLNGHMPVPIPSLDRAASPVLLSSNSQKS
# Method in brief: as §1
# ETV5 = ETV5 (Homo sapiens, UniProt P41161 1-510)
# Chain of ETV5 (P41161 whole entry): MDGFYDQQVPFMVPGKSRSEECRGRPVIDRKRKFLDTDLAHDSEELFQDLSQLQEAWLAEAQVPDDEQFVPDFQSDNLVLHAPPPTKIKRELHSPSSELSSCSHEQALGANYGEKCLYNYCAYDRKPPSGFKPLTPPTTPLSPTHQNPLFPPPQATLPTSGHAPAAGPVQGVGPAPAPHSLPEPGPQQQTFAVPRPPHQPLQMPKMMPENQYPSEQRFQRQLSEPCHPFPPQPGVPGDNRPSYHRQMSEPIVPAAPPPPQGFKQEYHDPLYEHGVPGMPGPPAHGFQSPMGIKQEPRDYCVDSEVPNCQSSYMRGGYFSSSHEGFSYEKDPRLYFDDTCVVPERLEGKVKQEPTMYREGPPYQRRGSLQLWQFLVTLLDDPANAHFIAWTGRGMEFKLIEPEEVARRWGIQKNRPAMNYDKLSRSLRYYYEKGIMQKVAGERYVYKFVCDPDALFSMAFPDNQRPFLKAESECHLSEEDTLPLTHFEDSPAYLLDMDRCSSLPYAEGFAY
# Method in brief: as §1
# SPIC = biological target: T7, SPIC (Homo sapiens, UniProt Q8N5J4 1-248)
# T7 sequence: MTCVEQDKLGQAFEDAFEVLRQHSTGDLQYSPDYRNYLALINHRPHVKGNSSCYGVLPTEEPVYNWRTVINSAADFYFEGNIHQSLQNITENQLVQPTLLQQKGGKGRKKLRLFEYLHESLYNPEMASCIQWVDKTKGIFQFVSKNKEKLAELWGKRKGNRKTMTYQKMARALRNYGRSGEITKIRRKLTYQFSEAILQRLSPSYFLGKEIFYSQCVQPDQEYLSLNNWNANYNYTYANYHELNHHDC
# Method in brief: as §1
# ELF4 = ELF4 (Homo sapiens, UniProt Q99607 1-663)
# Chain of ELF4 (Q99607 whole entry): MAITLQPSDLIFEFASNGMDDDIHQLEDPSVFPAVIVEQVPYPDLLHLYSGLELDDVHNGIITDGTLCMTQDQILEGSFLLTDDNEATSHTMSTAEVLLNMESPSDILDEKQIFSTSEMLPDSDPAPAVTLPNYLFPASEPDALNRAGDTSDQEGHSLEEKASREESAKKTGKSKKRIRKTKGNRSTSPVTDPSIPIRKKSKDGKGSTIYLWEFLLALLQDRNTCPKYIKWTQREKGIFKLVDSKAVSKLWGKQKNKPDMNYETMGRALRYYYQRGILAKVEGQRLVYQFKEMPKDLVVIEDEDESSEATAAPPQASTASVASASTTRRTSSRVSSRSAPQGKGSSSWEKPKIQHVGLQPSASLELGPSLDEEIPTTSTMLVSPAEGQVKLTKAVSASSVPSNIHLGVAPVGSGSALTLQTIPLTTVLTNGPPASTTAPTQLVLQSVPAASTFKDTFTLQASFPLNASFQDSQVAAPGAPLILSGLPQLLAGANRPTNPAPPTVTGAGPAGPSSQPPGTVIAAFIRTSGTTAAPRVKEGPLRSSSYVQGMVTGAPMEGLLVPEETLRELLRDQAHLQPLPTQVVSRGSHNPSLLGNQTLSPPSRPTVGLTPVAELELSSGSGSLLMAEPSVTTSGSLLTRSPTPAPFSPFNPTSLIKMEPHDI
# Method in brief: as §1
# ETV1 = ETV1 (Homo sapiens, UniProt P50549 1-477)
# Chain of ETV1 (P50549 whole entry): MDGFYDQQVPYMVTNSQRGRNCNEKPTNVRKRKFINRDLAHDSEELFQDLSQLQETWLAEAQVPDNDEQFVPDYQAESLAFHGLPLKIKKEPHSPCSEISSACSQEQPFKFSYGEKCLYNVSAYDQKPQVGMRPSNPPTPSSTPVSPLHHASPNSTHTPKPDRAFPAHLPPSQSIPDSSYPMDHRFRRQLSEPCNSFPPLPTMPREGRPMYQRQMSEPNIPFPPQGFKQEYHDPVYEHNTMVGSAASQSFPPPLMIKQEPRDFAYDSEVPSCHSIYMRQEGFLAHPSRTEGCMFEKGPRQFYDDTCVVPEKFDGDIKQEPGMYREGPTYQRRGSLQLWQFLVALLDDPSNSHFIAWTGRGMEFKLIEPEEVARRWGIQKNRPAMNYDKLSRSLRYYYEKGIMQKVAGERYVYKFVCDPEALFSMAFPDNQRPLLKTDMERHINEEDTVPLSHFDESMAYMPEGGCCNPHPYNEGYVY
# Method in brief: as §1
# ERF = biological target: T8, ERF (Homo sapiens, UniProt P50548 1-548)
# T8 sequence: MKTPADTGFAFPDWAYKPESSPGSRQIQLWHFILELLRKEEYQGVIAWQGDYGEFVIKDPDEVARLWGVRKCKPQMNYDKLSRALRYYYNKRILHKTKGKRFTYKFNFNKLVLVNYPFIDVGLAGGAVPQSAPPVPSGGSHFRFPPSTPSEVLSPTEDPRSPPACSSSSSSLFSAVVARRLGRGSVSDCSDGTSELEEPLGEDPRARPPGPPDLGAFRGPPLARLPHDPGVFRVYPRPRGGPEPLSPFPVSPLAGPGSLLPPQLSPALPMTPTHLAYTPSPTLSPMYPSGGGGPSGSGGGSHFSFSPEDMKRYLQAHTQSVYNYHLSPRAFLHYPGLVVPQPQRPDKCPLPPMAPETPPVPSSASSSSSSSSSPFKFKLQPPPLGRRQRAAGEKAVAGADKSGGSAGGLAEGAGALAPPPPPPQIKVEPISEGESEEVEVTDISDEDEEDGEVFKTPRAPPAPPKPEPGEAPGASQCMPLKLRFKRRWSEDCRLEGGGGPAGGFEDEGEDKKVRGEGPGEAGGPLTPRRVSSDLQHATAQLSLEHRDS
# Method in brief: as §1
# ETV3L = biological target: T9, ETV3L (Homo sapiens, UniProt Q6ZN32 1-361)
# T9 sequence: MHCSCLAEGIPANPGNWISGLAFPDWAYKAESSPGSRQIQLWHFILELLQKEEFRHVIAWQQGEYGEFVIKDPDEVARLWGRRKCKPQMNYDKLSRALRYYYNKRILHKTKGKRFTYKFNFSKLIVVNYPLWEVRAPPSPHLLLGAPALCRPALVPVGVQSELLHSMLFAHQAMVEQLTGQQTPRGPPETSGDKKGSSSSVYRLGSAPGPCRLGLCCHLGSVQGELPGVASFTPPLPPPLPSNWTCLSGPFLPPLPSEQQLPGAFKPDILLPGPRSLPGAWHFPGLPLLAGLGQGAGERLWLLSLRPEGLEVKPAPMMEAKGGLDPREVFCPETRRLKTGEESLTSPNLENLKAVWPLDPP
# Method in brief: as §1
# ETS2 = biological target: T10, ETS2 (Homo sapiens, UniProt P15036 1-469)
# T10 sequence: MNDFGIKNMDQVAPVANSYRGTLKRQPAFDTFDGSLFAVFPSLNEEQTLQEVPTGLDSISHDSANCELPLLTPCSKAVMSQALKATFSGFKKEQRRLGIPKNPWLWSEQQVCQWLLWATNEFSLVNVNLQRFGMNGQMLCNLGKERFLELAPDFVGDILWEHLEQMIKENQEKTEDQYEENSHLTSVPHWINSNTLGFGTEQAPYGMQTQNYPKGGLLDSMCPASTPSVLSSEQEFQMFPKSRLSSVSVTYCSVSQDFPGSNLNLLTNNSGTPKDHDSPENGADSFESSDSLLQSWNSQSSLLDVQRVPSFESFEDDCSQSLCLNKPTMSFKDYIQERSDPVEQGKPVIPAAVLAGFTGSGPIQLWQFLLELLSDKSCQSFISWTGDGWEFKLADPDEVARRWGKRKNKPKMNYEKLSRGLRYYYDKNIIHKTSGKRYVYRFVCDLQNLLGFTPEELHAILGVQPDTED
# Method in brief: as §1
# SPDEF = biological target: T11, SPDEF (Homo sapiens, UniProt O95238 1-335)
# T11 sequence: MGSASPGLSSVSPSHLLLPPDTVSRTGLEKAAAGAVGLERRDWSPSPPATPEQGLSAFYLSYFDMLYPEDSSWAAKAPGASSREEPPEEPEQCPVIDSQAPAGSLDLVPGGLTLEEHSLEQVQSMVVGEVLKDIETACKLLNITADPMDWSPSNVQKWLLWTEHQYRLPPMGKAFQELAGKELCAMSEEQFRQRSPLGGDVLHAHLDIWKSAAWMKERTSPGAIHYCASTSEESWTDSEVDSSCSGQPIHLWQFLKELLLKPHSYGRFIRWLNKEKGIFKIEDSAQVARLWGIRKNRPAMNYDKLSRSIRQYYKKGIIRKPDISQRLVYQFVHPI
# Method in brief: as §1
# ETV3 = biological target: T12, ETV3 (Homo sapiens, UniProt P41162-2 1-143)
# T12 sequence: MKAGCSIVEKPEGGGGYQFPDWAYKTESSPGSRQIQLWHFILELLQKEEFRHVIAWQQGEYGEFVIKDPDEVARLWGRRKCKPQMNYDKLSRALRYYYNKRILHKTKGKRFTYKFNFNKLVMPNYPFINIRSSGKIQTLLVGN
# Method in brief: as §1
# ETV6 = ETV6 (Homo sapiens, UniProt P41212 1-452)
# Chain of ETV6 (P41212 whole entry): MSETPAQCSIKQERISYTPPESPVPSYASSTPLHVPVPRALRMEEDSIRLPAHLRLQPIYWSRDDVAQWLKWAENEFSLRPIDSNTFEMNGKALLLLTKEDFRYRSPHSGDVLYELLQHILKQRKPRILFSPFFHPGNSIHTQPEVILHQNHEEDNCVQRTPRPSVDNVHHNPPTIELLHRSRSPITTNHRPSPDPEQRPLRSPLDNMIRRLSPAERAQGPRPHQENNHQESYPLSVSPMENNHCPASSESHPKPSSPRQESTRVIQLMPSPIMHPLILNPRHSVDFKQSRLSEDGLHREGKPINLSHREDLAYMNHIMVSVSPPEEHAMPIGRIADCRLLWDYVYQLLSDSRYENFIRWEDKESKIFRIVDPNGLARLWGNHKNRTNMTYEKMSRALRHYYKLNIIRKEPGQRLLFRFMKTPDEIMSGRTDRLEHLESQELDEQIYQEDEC
# Method in brief: as §1
sequence,measurement,setting,value
ACGGCA,binding signal,FLI1,"1.04 fold enrichment (6-mer frequency, TF over GST control)"
same,binding signal,ELK1,"1.01 fold enrichment (6-mer frequency, TF over GST control)"
same,binding signal,GABPA,"1.1 fold enrichment (6-mer frequency, TF over GST control)"
same,binding signal,ERG,"1.03 fold enrichment (6-mer frequency, TF over GST control)"
same,binding signal,ELF1,"1.04 fold enrichment (6-mer frequency, TF over GST control)"
same,binding signal,EHF,"1.11 fold enrichment (6-mer frequency, TF over GST control)"
same,binding signal,SPI1,"1.05 fold enrichment (6-mer frequency, TF over GST control)"
same,binding signal,SPIB,"1.1 fold enrichment (6-mer frequency, TF over GST control)"
same,binding signal,ELK3,"1.01 fold enrichment (6-mer frequency, TF over GST control)"
same,binding signal,ETV5,"1.13 fold enrichment (6-mer frequency, TF over GST control)"
same,binding signal,SPIC,"1.05 fold enrichment (6-mer frequency, TF over GST control)"
same,binding signal,ELF4,"1.06 fold enrichment (6-mer frequency, TF over GST control)"
same,binding signal,ETV1,"1.03 fold enrichment (6-mer frequency, TF over GST control)"
same,binding signal,ERF,"1.01 fold enrichment (6-mer frequency, TF over GST control)"
same,binding signal,ETV3L,"1.1 fold enrichment (6-mer frequency, TF over GST control)"
same,binding signal,ETS2,"1.09 fold enrichment (6-mer frequency, TF over GST control)"
same,binding signal,SPDEF,"1.11 fold enrichment (6-mer frequency, TF over GST control)"
same,binding signal,ETV3,"1.06 fold enrichment (6-mer frequency, TF over GST control)"
same,binding signal,ETV6,"1.14 fold enrichment (6-mer frequency, TF over GST control)"
